Source: PubChem BioAssay
Calls of active or inactive are those of the source.

Legend:
[1] = binders of probe aFSTL3 on microarray, primary screen, stem cell growth factor project, biochemical, small-molecule microarray, fluorescence 635/667 (AID 1064); details: higher = more signal;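 also: measures binding of the biotinylated anti-FSTL3 antibody to printed compounds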
[2] = binders from COS7 lysate, DM2A8 probe, primary screen, torsin A project, cell lysate, small-molecule microarray, fluorescence 635/667 (AID 1065); details: higher = more signal, COS7 lysate expressing mutant human TOR1A
[3] = binders of probe aFGF2 on microarray, primary screen, stem cell growth factor project, biochemical, small-molecule microarray, fluorescence 635/667 (AID 1067); details: higher = more signal;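 also: measures binding of biotinylated aFGF2 protein to printed compounds on slides; z-score merges feature fluorescence and signal-to-noise across triplicate slides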
[4] = binders of probe aFGF10 on microarray, primary screen, stem cell growth factor project, biochemical, small-molecule microarray, fluorescence 635/667 (AID 1071); details: higher = more signal;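 also: score merges 667 nm spot intensity and signal to noise from triplicate slides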
[5] = biological target: Neurogenic locus notch homolog protein 2 (Homo sapiens) (UniProt Q04721); assay: Notch2 binders on small-molecule microarrays, primary screen, biochemical, small-molecule microarray, 635 nm fluorescence, stem cell growth factors (AID 1073); details: Notch2 binding, higher = more signal
[6] = biological target: Pro-neuregulin-1, membrane-bound isoform (Homo sapiens) (UniProt Q02297); assay: NRG1 binders on small-molecule microarrays, primary screen, psychiatric disease protein project, biochemical, small-molecule microarray, fluorescence 635/667 (AID 1075); details: NRG1 binding, 635 nm fluorescence, higher = more signal;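 also: score combines 667 nm spot fluorescence with signal to noise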
Pro-neuregulin-1, membrane-bound isoform (Homo sapiens), sequence (Q02297 whole entry, looked up, the tested form may be a part, canonical isoform): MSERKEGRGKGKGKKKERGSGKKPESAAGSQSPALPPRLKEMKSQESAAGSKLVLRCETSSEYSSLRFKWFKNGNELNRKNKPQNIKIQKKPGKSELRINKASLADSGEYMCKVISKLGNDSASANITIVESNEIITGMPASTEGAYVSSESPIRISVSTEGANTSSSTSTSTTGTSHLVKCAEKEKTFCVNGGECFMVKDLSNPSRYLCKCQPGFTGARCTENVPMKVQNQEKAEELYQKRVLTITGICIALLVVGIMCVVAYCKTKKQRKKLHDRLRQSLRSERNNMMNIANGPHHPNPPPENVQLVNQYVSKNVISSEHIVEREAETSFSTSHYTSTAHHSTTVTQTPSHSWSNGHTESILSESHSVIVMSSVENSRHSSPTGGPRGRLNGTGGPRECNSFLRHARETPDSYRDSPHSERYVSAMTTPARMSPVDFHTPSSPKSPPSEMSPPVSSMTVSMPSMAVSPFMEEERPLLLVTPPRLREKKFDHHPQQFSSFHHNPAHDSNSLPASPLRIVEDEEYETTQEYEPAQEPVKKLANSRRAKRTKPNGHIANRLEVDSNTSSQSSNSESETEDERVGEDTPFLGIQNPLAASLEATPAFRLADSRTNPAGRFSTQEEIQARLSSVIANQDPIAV

[7] = system: Neuregulin-1 EGF-like domain; assay: binders of neuregulin-1 EGF-like domain, primary screen, biochemical, small-molecule microarray, 635 nm fluorescence (AID 1081); details: small-molecule microarray binding, higher = more signal;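 also: binding of the protein to compounds printed on small-molecule microarray slides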
[8] = FRG1 promoter luciferase signal modulators, primary screen, FRG1 inhibition for FSHD, cell-based, C2C12 myotubes, firefly/Renilla luciferase, luminescence (AID 1084); details: higher = more signal, called active from +8 up or from −8 down
[9] = binders of probe aFST on microarray, primary screen, stem cell growth factor project, biochemical, small-molecule microarray, fluorescence 635/667 (AID 1086); details: higher = more signal;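 also: score merges 667 nm fluorescence with signal-to-noise of each printed compound spot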
[10] = binders of probe aHhip on microarray, primary screen, stem cell growth factor project, biochemical, small-molecule microarray, fluorescence 635/667 (AID 1087); details: higher = more signal;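 also: score merges spot fluorescence at 667nm with spot signal to noise ratio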
[11] = system: PRMT1 (protein arginine N-methyltransferase 1); assay: PRMT1 binders on small-molecule microarrays, primary screen, biochemical, small-molecule microarray, 635 nm fluorescence (AID 1088); details: small-molecule microarray binding, higher = more signal;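 also: binding of Prmt1 protein to compounds spotted on small-molecule microarray slides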
[12] = yeast growth modulation, basal conditions, primary screen, YJM789 clinical isolate, OD600, 24 h (AID 1089);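 also: growth of clinical yeast isolate S. cerevisiae YJM 789 seeded 1000 cells per well; test concentration not given here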; details: S. cerevisiae YJM789 growth, higher = more signal, called active from +8 up or from −8 down
[13] = fission yeast growth modulation, primary screen, strain 972, OD600, 24 h, no modulator (AID 1090);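 also: basal condition with compound alone and no growth modifier present; test concentration not given here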; details: S. pombe 972 growth, higher = more signal, called active from +8 up or from −8 down
[14] = S. cerevisiae growth modulation with rapamycin, primary screen, strain BY4716, OD600, 96 h (AID 1091); details: higher = more signal, called active from +8 up or from −8 down; also: test concentration not given here
[15] = biological target: Torsin-1A-interacting protein 2 (Homo sapiens) (UniProt Q8NFQ8); assay: LULL1 binders on small-molecule microarray, primary screen, cell lysate, human LULL1 lysate, 635/667 nm fluorescence (AID 1092); details: hLULL1 lysate binding, 635 nm fluorescence, higher = more signal;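 also: probe is lysate of COS7 cells overexpressing human LULL1; score merges per-feature 667 nm fluorescence with signal-to-noise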
Torsin-1A-interacting protein 2 (Homo sapiens), sequence (Q8NFQ8 whole entry, looked up): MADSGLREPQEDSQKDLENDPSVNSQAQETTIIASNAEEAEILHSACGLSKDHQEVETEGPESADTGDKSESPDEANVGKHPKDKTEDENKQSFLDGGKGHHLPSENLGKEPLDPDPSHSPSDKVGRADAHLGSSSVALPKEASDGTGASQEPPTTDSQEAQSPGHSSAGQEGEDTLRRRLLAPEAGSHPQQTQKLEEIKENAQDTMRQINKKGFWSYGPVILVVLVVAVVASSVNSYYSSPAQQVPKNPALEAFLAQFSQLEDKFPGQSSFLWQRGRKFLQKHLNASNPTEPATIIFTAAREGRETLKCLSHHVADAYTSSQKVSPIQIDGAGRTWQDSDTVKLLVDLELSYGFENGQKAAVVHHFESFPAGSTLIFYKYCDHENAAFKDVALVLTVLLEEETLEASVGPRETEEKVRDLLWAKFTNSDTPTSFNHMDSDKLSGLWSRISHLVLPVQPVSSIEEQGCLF

[16] = E. coli growth modulation, two-sided OD650, primary screen, E. coli filamentation project, strain DRC41, 24 h (AID 1093); details: OD650, 24 h, higher = more signal, called active from +8 up or from −8 down;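 also: MC1000 strain lacking acrAB efflux and sulA so SOS filamentation is blocked; test concentration not given here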
[17] = small-molecule microarray binders of probe aLefty2, primary screen, biochemical, biotinylated probe, 635/667 nm fluorescence (AID 1094); details: higher = more signal;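 also: score merges spot fluorescence near 667 nm with spot signal-to-noise ratio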
[18] = system: Noggin (protein binding on small-molecule microarray); assay: Noggin binders on small-molecule microarray, primary screen, biochemical, 635/667 nm fluorescence (AID 1095); details: 635 nm fluorescence, higher = more signal;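 also: score merges 667 nm feature fluorescence with signal to noise over triplicate slides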
[19] = biological target: Neurogenic locus notch homolog protein 3 (Homo sapiens) (UniProt Q9UM47); assay: NOTCH3 binders on small-molecule microarray, primary screen, biochemical, 635/667 nm fluorescence (AID 1096); details: NOTCH3 binding, 635 nm fluorescence, higher = more signal
Neurogenic locus notch homolog protein 3 (Homo sapiens), sequence (Q9UM47 whole entry, looked up): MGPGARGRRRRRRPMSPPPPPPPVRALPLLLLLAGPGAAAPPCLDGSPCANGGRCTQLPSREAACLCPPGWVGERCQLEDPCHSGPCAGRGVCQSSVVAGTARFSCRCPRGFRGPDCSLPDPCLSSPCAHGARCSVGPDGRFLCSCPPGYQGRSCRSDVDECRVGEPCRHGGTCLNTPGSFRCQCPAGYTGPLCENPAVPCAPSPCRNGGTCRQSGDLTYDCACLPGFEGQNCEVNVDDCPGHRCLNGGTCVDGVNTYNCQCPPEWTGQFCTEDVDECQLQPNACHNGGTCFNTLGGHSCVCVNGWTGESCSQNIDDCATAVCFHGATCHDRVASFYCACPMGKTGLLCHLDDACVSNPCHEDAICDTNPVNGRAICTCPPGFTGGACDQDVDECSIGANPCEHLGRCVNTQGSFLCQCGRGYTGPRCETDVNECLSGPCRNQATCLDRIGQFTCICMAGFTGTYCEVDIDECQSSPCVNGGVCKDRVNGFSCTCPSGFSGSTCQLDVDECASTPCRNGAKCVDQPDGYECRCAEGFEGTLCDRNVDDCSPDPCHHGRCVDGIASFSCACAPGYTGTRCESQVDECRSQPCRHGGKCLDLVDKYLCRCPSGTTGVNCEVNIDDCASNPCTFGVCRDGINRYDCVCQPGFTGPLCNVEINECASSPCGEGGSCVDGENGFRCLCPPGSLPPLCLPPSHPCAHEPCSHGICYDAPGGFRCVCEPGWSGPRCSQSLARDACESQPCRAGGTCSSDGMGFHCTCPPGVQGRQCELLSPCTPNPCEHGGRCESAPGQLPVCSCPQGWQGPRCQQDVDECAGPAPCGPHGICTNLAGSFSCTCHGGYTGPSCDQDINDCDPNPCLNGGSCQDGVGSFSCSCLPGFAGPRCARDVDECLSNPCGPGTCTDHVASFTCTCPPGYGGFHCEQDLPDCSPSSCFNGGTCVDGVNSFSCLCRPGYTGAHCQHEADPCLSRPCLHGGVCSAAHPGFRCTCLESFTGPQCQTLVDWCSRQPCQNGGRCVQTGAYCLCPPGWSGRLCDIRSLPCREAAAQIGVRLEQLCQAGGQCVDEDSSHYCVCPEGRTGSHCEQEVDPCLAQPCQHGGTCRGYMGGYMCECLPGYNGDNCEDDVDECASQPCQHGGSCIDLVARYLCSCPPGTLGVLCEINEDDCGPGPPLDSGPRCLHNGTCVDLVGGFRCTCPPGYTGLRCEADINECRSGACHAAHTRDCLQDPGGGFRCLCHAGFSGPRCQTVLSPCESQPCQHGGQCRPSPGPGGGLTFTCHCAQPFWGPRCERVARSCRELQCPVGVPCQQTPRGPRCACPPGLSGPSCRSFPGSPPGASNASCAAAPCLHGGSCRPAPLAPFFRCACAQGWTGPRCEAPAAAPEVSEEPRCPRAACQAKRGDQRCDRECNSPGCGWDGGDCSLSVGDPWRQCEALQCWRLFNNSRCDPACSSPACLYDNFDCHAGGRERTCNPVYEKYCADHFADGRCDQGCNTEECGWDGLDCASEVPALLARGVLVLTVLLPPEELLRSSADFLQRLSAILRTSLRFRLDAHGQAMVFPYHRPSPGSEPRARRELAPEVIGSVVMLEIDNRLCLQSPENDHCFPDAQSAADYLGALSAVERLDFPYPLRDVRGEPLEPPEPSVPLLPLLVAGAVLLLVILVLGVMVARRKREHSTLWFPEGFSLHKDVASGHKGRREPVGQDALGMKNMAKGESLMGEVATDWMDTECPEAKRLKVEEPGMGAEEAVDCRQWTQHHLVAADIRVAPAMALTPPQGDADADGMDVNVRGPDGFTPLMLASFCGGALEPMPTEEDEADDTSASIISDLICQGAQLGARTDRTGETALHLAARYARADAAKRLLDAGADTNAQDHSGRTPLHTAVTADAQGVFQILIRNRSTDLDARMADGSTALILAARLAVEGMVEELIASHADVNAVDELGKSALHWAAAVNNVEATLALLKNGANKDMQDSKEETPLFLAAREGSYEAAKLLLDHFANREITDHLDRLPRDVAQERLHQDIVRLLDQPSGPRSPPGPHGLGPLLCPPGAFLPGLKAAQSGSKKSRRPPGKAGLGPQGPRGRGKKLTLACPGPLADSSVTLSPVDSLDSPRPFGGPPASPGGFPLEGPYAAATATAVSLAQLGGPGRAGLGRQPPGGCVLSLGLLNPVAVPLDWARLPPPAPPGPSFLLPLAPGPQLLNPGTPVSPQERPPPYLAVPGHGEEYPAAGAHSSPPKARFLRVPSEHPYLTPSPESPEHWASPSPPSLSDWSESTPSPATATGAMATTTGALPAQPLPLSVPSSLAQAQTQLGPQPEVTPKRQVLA

[20] = small-molecule microarray binders of probe aEGFR, primary screen, biochemical, biotinylated probe, 635/667 nm fluorescence (AID 1097); details: higher = more signal;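 also: probe is a biotinylated anti-EGFR antibody binding compounds printed on slides; score combines fluorescence near 667 nm and signal to noise of each spot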

| Compound | composite z-score [1] | composite z-score [2] | composite z-score [3] | composite z-score [4] | composite z-score [5] | composite z-score [6] | composite z-score [7] | z-score [8] | composite z-score [9] | composite z-score [10] | composite z-score [11] | z-score [12] | z-score [13] | z-score [14] | composite z-score [15] | z-score [16] | composite z-score [17] | composite z-score [18] | composite z-score [19] | composite z-score [20] |
| --- | --- | --- | --- | --- | --- | --- | --- | --- | --- | --- | --- | --- | --- | --- | --- | --- | --- | --- | --- | --- |
| NCCCCCNC(=O)[C@H]1C[C@H]2C(=O)NCC(=O)N2[C@H]1c1ccc(O)cc1 | -0.136 | 2.22 | -0.113 | 0.847 | 0.775 | 1.3 | 1.22 | 1.51 (inactive) | 0.106 | 0.154 | 1.55 | 0.535 (inactive) | -1.08 (inactive) | 1.11 (inactive) | 2.16 | 1.1 (inactive) | -0.0424 | 1.86 | 0.906 | 0.186 |
| O=C(O)[C@H]1C[C@H]2C(=O)NCC(=O)N2[C@H]1c1cccc(OCCO)c1 | 2.86 | 0.942 | 0.0568 | -0.213 | 0.29 | 1.41 | 0.986 | 5.62 (inactive) | 1.98 | 0.745 | 1.23 | -1.63 (inactive) | -2.01 (inactive) | -1.11 (inactive) | 1.51 | 2.5 (inactive) | 0.0889 | 0.0133 | 0.446 | 0.108 |
| CCCCC(=C=CC[C@@H](O)c1ccc(OCCO)cc1)C[C@@H](O)c1cc(Cl)cc(Cl)c1O | -0.12 | 0.0464 | -0.0924 | 0.458 | -0.0054 | 1.26 | 0.597 | -2.98 (inactive) | 0.0049 | 0.0007 | 0.21 | -2.58 (inactive) | -6.3 (inactive) | -1.39 (inactive) | 1.36 | 1.97 (inactive) | -0.057 | 0.988 | -0.174 | 0.24 |
| C[N+](C)(C)CCCC[C@@H]1NC(=O)[C@@H]2C[C@H](C(=O)NCCCCCNC(=O)CS)[C@H](c3ccc(O)cc3)N2C1=O | 0.152 | 0.338 | -0.14 | -1.01 | -1.26 | 1.94 | 1.23 | 1.26 (inactive) | -0.288 | 0.0274 | 1.08 | -1.44 (inactive) | -1.73 (inactive) | -0.905 (inactive) | 2.1 | 1.39 (inactive) | -0.188 | 1.39 | 0.322 | -0.149 |
| COc1ccc(C(=O)Nc2cccc(CN3C(=O)[C@@]4(O[C@@H](CCO)[C@H]([Si](C)(C)c5ccc(OC)cc5)[C@H]4C)c4ccccc43)c2)cc1 | 0.457 | -0.0176 | -0.0784 | 0.19 | 0.0782 | -0.0498 | 0.984 | -3.53 (inactive) | 0.0018 | -0.216 | 0.95 | 0.324 (inactive) | -9.44 (active) | 0.2 (inactive) | 1.35 | 1.68 (inactive) | 0.0005 | 0.297 | 0.0772 | -0.155 |
| C=C(C1=CCN(S(=O)(=O)c2ccc(C)cc2)C1)[C@@H](OC(C)=O)[C@@H]1CCCN1S(=O)(=O)c1ccccc1[N+](=O)[O-] | -0.0883 | -0.189 | -0.05 | 0.487 | -0.574 | -0.158 | 0.406 | -3.21 (inactive) | -0.344 | -0.0994 | -0.267 | 0.943 (inactive) | 0.0893 (inactive) | 1.82 (inactive) | 1.2 | 2.89 (inactive) | -0.297 | -0.305 | 0.127 | -0.202 |
| C=CC[C@@H](OC(=O)Nc1ccc(SC)cc1)c1ccc(OCCO)cc1 | 1.15 | -0.325 | -0.175 | -0.932 | -1.77 | 0.767 | 0.801 | 4.02 (inactive) | -0.464 | -0.251 | -0.306 | -0.0227 (inactive) | -3.88 (inactive) | 0.0294 (inactive) | 2.42 | 1.4 (inactive) | 0.214 | -1.07 | -0.525 | -0.204 |
| CN(C)CCCC[C@@H]1NC(=O)[C@@H]2C[C@H](C(=O)NCCCCCNC(=O)CS)[C@H](c3cccc(OCCO)c3)N2C1=O | 0.32 | 0.532 | -0.101 | 0.141 | 0.393 | 0.267 | 1.2 | 0.37 (inactive) | 0.19 | 0.259 | 1.07 | -2.64 (inactive) | -1.81 (inactive) | -2.15 (inactive) | 0.127 | 2.1 (inactive) | 0.0494 | 1.62 | 0.162 | 0.186 |
| COC(=O)[C@@]1(CCC(=O)OC(C)(C)C)COC(c2ccc(OCCCO)cc2)=N1 | 1.47 | -1.53 | -0.212 | -1.92 | -1.89 | -0.312 | 0.256 | -0.44 (inactive) | -0.311 | -0.405 | -0.964 | -1.42 (inactive) | -0.502 (inactive) | -0.752 (inactive) | -0.771 | 0.989 (inactive) | 0.0399 | -1.99 | -1.84 | -0.36 |
